These results are taken from PubChem BioAssay (Tox21).

Records with an inconclusive call do not appear. Calls of active or inactive are those of the source. Unless noted, the call rests on the fitted dose curve.

The nature of assay [1]: Nuclear factor erythroid 2-related factor 2/antioxidant responsive element (Nrf2/ARE) small molecule agonists: qHTS cell viability counter screen in human keratinocytes (AID 1919968; active means well fitted curve in the direction sought with a large enough effect in the repeat runs; an effect the other way counts as inactive or inconclusive; further: nearly all actives have a fitted effect of over 55% in size). In a few lines:
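Seed 1,500 KeratinoSens cells per well, then incubate 5 h at 37 C/5% CO2. Add compounds in DMSO and incubate 23 h. Add CellTiter-Fluor, wait 1 h and read fluorescence.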

Assay [2] in a line: Nuclear factor erythroid 2-related factor 2/antioxidant responsive element (Nrf2/ARE) small molecule agonists: luciferase reporter gene qHTS assay in human keratinocytes (AID 1919969). Further: nearly all actives have a fitted effect of over 35% in size. Further: potency means the concentration at half of the fitted maximal effect. In general terms: A reporter such as luciferase makes a cellular process visible.
For assay [3], the target named is Gonadotropin-releasing hormone receptor (Homo sapiens) (UniProt P30968). As to the kind of experiment: Human gonadotropin-releasing hormone receptor (GnRHR) small molecule agonists, calcium flux assay in GnRHR-HEK293 cells (AID 1920063). Further: nearly all actives have a fitted effect of over 35% in size. The procedure, abridged: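 Cells: HEK293 stably expressing human GnRHR. Steps: overnight (18 h) culture, 1 h calcium dye loading at 37 C, compound addition, kinetic fluorescence read at 480/540 nm. Each compound tested at 15 concentrations in triplicate.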
A general note: A change in cytosolic calcium serves as a functional read-out for many receptors and channels.

Assay [4] in a line: G protein-coupled receptor (GPCR) small molecule agonists, calcium flux assay: HEK293 wild type cell line counter screen (AID 1920065). In a few lines: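 Counter-screen of the Tox21 10K library for non-specific calcium release: dye-loaded cells received compounds in DMSO and were monitored by kinetic fluorescence (480/540 nm, 3 min). Fifteen concentrations, run in triplicate.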

A short description of assay [5]: p53 small molecule agonists, cell-based qHTS assay with human liver microsomes (AID 1963577).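 Further: p53 response element beta-lactamase reporter cells with liver microsomes plus NADPH.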 The procedure, abridged: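 HLM-supplemented p53RE-bla reporter assay: 16 h compound exposure at 37 C, microsomes and NADPH each 0.5 mg/mL final, read by fluorescence intensity.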
(In general: In qHTS, concentration-response curves come from the screen itself.)

A short description of assay [6]: p53 small molecule agonists, cell-based qHTS assay with rat liver microsomes (AID 1963578). The procedure, abridged: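 Quantitative HTS of the Tox21 10K library: p53RE-bla cells, rat liver microsomes plus NADPH at 0.5 mg/mL final each, 16 h at 37 C, beta-lactamase fluorescence detection.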
A short description of assay [7]: p53 small molecule agonists, cell-based qHTS assay with human liver microsomes: qHTS cell viability counter screen (AID 1963579). Further: nearly all actives have a fitted effect of over 45% in size. The procedure, abridged:
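Viability of p53RE-bla cells is measured as CellTiter-Glo luminescence following a 16 h, 37 C incubation with compound, liver microsomes from human donors and NADPH.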

Assay [8] can be described thus: p53 small molecule agonists, cell-based qHTS assay with rat liver microsomes: qHTS cell viability counter screen (AID 1963580). Further: nearly all actives have a fitted effect of over 45% in size. In a few lines: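 p53RE-bla HCT-116 cells (4,000/well) rested 5 h at 37 C, then given Tox21 compounds in DMSO with rat liver microsomes (0.5 mg/mL final) plus NADPH (0.5 mg/mL final) for 16 h at 37 C. Viability read by CellTiter-Glo luminescence after 30 min at room temperature.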

Assay [9] in a line: p53 small molecule agonists, cell-based qHTS assay: qHTS cell viability counter screen (AID 1963581). Further: nearly all actives have a fitted effect of over 45% in size. In a few lines: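 Cells: HCT-116 with p53 response element-driven beta-lactamase. Treatment: 16 h, 37 C, compounds in DMSO. Read: CellTiter-Glo luminescence after 30 min RT.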
A short description of assay [10]: p53 small molecule agonists, cell-based qHTS assay (AID 1963582; active means well fitted activation curve with a large enough effect in the signal ratio in the repeat runs, not every such curve was filed as active; the % refers to the signal ratio). In a few lines:
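Quantitative HTS in p53RE-bla cells: after a 5 h settling period, compounds delivered in DMSO were left on cells for 16 h at 37 C, and reporter induction was measured as fluorescence following 2 h substrate loading.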

Assay [11] deals with 5-hydroxytryptamine receptor 2A (Homo sapiens) (UniProt P28223). Nature of the assay: 5-hydroxytryptamine receptor 2A (HTR2A) small molecule antagonists, cell-based qHTS assay (AID 1963586). Further: nearly all actives have a fitted effect of over 45% in size. The procedure, abridged:
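Antagonist-mode intracellular calcium assay: DOI (4 nM) added after 5 min compound pre-incubation at room temperature to dye-loaded HTR2A-CHO cells. Fluorescence followed for 3 min, sampled every second.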

Assay [12] has the same target. Nature of the assay: 5-hydroxytryptamine receptor 2A (HTR2A) small molecule agonists, cell-based qHTS assay (AID 1963587). Further: nearly all actives have a fitted effect of over 30% in size. The procedure, abridged:
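HTR2A-CHO cells, plated 18 h at 37 C/5% CO2, dye-loaded 1 h at 37 C; compounds in DMSO added by pin tool (agonist mode). Intracellular calcium flux read as kinetic fluorescence on FDSS over 2 min at 1 s intervals.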

Assay [13] has as its target Muscarinic acetylcholine receptor M1 (Homo sapiens) (UniProt P11229). Nature of the assay: Cholinergic receptor muscarinic 1 (CHRM1) small molecule antagonists, cell-based qHTS assay (AID 1963588). Further: nearly all actives have a fitted effect of over 40% in size. Further: potency means the concentration at half of the fitted maximal effect. The procedure, abridged: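 CHRM1-CHO calcium-flux assay, antagonist mode. Cells were seeded 18 h, dye-loaded 1 h at 37 C and given compound for 5 min at RT, then acetylcholine was added at 50nM. FDSS fluorescence was read 3 min; 15 concentrations, three runs.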

Assay [14] shares this target. As to the kind of experiment: Cholinergic receptor muscarinic 1 (CHRM1) small molecule agonists, cell-based qHTS assay (AID 1963589). Further: nearly all actives have a fitted effect of over 35% in size. In a few lines: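 Agonist-mode qHTS in CHO cells stably carrying human muscarinic M1. Intracellular calcium is tracked by fluorescence every second after compound transfer; each compound runs at 15 concentrations in three independent runs.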

Assay [15] can be described thus: cAMP Responsive Elements (CRE) small molecule agonists, cell-based qHTS assay (AID 1963590). The procedure, abridged:
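Agonist mode qHTS in CRE-bla HEK 293T cells: compounds dosed from DMSO for 3 h at 37 C/5% CO2, followed by LiveBLAzer B/G FRET substrate for 2 h at room temperature.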

Assay [16] addresses Beta-2 adrenergic receptor (Homo sapiens) (UniProt P07550). As to the kind of experiment: Adrenergic beta2 receptor (ADRB2) small molecule antagonists, cell-based qHTS assay (AID 1963592). Further: series mostly up to about 92 µM; nearly all actives have a fitted effect of over 50% in size. The procedure, abridged:
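Cells (CHO, stable ADRB2 overexpression) incubated 18-20hr at 37C; compounds added from DMSO; agonist mix (1nM isoproterenol, 100uM IBMX, 25uM Ro-20-1724) added; 0.5hr RT; d2-cAMP and anti-cAMP-cryptate added; 1hr RT; 665/615 nm read.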

Assay [17] deals with D(2) dopamine receptor (Homo sapiens) (UniProt P14416). Nature of the assay: Dopamine D2 receptor (DRD2) small molecule agonists, cell-based qHTS assay (AID 1963594). Further: nearly all actives have a fitted effect of over 35% in size. The procedure, abridged: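 HEK293 cells stably expressing DRD2 were cultured 24 h at 37 C, then given Ro20-1724 (0.1 mM final) and compounds for 10 min at room temperature. NKH477 (200nM) was then added for 30 min. cAMP was read by HTRF.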

For assay [18] the target is unchanged. As to the kind of experiment: Dopamine D2 receptor (DRD2) small molecule antagonists, cell-based qHTS assay (AID 1963595; active means well fitted inhibition curve with a large enough effect in the signal ratio in the repeat runs, with a control signal flat; the % refers to the signal ratio). In a few lines:
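Stable D2 receptor HEK293 line, 24 h after seeding. Compound preincubated 10 min, then quinpirole (12 nM) with forskolin analogue NKH477 (200 nM), 30 min, room temperature. Detection by time-resolved FRET of cAMP.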

The nature of assay [19]: cAMP Responsive Elements (CRE) small molecule antagonists, cell-based qHTS assay (AID 1963591; active means well fitted inhibition curve with a large enough effect in the signal ratio in the repeat runs, not every such curve was filed as active; the % refers to the signal ratio). In a few lines: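 Antagonist mode: test compounds are co-incubated with the adenylyl cyclase activator NKH477 (0.25 uM final) on CRE-bla HEK293T cells for 3 h at 37 °C, followed by LiveBLAzer substrate loading.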
For assay [20], the target named is KiSS-1 receptor (Homo sapiens) (UniProt Q969F8). Nature of the assay: Human kisspeptin (KISS1R) small molecule agonists, calcium flux assay in KISS1R-HEK293 cells (AID 1920064; active means well fitted curve in the direction sought with a large enough effect in the repeat runs; an effect the other way counts as inactive or inconclusive). In a few lines:
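Cells plated and incubated 18 h; dye added, 1 h at 37 C; compounds in DMSO pinned in; signal read at 480/540 nm every second for 3 min. Each compound tested at 15 concentrations in triplicate.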

Chain of 5-hydroxytryptamine receptor 2A (Homo sapiens) (P28223 whole entry, looked up): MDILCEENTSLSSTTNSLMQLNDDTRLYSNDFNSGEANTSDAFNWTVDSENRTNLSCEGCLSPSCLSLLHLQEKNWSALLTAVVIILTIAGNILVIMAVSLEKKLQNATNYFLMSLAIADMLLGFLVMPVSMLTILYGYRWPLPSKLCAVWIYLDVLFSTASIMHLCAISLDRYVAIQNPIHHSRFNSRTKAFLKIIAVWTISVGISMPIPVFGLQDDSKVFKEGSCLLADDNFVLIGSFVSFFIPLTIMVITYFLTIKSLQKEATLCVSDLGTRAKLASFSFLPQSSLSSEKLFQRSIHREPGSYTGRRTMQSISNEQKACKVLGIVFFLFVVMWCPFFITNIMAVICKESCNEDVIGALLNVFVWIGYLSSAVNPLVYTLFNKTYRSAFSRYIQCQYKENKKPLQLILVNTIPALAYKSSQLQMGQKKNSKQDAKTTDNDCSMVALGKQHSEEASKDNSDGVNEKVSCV
Chain of D(2) dopamine receptor (Homo sapiens) (P14416 whole entry, looked up): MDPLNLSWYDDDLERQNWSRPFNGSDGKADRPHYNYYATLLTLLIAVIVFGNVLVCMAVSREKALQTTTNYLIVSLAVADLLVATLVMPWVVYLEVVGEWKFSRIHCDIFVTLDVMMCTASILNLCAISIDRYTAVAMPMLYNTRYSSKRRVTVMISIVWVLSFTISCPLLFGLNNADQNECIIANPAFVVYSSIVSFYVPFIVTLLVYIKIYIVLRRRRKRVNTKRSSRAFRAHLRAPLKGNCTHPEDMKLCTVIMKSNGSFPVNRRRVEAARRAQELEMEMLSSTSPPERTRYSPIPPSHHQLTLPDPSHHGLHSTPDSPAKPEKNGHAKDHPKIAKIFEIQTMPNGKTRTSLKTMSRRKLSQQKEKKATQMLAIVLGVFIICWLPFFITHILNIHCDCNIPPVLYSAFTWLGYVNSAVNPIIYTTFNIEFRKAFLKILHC
Chain of Beta-2 adrenergic receptor (Homo sapiens) (P07550 whole entry, looked up): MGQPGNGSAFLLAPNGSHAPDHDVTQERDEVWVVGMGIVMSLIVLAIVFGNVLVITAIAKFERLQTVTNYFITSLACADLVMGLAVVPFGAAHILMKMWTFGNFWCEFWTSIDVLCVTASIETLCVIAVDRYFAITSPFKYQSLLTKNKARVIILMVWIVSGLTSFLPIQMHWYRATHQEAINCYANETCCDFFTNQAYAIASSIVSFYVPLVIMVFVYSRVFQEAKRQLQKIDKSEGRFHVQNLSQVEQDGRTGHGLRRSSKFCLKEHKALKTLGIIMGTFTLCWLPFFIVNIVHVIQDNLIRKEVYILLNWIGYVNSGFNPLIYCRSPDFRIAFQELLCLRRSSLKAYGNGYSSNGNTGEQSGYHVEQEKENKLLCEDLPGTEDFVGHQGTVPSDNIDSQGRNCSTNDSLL
Chain of Muscarinic acetylcholine receptor M1 (Homo sapiens) (P11229 whole entry, looked up): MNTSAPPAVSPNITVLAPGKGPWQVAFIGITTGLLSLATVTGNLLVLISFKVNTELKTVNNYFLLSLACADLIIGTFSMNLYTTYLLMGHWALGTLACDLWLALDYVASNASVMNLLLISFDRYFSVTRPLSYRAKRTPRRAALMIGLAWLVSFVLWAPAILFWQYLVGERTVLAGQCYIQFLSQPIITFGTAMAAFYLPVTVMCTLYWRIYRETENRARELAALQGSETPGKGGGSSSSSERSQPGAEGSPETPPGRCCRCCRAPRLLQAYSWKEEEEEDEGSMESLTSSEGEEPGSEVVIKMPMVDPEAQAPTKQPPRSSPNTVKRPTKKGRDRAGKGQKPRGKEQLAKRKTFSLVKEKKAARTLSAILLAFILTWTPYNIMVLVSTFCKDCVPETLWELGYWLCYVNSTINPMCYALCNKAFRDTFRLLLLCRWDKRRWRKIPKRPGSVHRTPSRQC
Chain of Gonadotropin-releasing hormone receptor (Homo sapiens) (P30968 whole entry, looked up): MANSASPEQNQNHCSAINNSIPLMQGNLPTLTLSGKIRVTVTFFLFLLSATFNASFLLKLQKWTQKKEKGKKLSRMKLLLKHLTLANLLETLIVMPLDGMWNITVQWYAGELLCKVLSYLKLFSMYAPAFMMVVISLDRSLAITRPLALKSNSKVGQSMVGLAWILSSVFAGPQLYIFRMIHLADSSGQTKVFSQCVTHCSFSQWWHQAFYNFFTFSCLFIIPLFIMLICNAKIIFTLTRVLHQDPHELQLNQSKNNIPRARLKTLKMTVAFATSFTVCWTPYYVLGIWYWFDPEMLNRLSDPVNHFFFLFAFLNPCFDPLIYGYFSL
Chain of KiSS-1 receptor (Homo sapiens) (Q969F8 whole entry, looked up): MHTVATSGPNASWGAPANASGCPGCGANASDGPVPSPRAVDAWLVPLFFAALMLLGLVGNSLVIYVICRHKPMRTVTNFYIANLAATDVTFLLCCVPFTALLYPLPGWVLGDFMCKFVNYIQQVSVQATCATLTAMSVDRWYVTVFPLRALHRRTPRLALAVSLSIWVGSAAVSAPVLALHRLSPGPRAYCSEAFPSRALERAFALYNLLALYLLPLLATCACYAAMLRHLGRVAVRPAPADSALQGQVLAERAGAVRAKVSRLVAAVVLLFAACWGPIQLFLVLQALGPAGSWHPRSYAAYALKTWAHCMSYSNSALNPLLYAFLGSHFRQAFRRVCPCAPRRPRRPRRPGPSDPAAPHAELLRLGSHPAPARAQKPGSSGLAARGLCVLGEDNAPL

For `CC1=C(C)C(=O)C(C(CCCCCC(=O)O)c2ccccc2)=C(C)C1=O` (configuration not stated), the Potency entry in assay [1], in assay [2], in assay [3], in assay [5], in [6] and in assay [7] was “inactive” in each case. Also, the Potency entry in assay [8], in assay [9], in assay [10], in assay [11], in assay [12] and in assay [13] was “inactive” each time. Besides, the Potency entry in assay [14], in assay [15], in assay [16], in assay [17] and in [18] was “inactive” each time. Besides, the result in assay [4] was inactive.
`CCCCC(CC)COC(=O)COc1ccc(Cl)cc1Cl` (configuration not stated): the Potency entry in assay [1], in assay [2], in assay [3], in [5], in [6] and in assay [7] was “inactive” in each case. For the same molecule, the Potency result in assay [8], in [9], in [10], in [11], in [12] and in assay [13] was “inactive” each time. The Potency entry in assay [14], in assay [19], in assay [16] and in assay [18] was “inactive” throughout. For the same molecule, the outcome in [4] was inactive.
Consider `Clc1cccnc1`, for which the Potency result in assay [1], in assay [2], in assay [3], in assay [5], in assay [6] and in [7] was “inactive” throughout. Also, the Potency entry in assay [8], in assay [9], in assay [10], in assay [11], in [12] and in assay [13] was “inactive” throughout. In addition, the Potency result in [14], in [15], in assay [19], in assay [16], in assay [17] and in assay [18] was “inactive” in each case. Besides, the result in assay [4] was inactive.
Consider `CCCCc1ccc2c(n1)[C@@H](c1ccc(OC)cc1C[C@H](C)C(=O)O)[C@H](C(=O)O)[C@H]2c1ccc2c(c1)OCO2`, for which the Potency result in [1], in assay [2], in [3], in assay [5], in assay [6] and in assay [7] was “inactive” throughout. Moreover, the Potency result in assay [8], in [9], in assay [10], in [11], in [12] and in assay [13] was “inactive” throughout. Besides, the Potency result in assay [14], in assay [16], in assay [17] and in [18] was “inactive” in each case. For the same molecule, the result in [4] was inactive.
`Cc1ccsc1/C=C/C1=NCCCN1C`: the Potency entry in assay [1], in [2], in assay [3], in assay [5], in assay [6] and in assay [7] was “inactive” each time. The Potency entry in assay [8], in [9], in assay [10], in assay [11], in assay [12] and in assay [14] was “inactive” throughout. The Potency entry in assay [19], in assay [16] and in assay [18] was “inactive” each time. In addition, the result in assay [4] was inactive. Besides, the Potency in assay [13] was 0.0033 µM (active).
Regarding `CC(C)(C)C(=O)/C=C/c1ccc(Cl)cc1`, the Potency result in [1], in [3], in assay [5], in [6], in assay [7] and in assay [8] was “inactive” throughout. Further, the Potency result in assay [9], in [10], in assay [11], in [12], in [13] and in [14] was “inactive” each time. Further, the Potency result in assay [19], in [16] and in assay [17] was “inactive” in each case. Further, the Potency in assay [2] is 54.5 µM (active). Further, the outcome in assay [4] was inactive.
With `Nc1nc2c(ncn2COCCO)c(=O)[nH]1`, the Potency result in assay [1], in assay [2], in assay [3], in assay [5], in [8] and in assay [9] was “inactive” each time. Moreover, the Potency entry in assay [10], in assay [15], in assay [19], in assay [16] and in assay [17] was “inactive” throughout. The outcome in [20] was inactive.
